Results reported in PubChem BioAssay.

Assays:
[1] = tested on: Botulinum neurotoxin type F light chain protease (Clostridium botulinum); test: Botulinum neurotoxin type F light chain protease inhibition, multiplex microsphere flow cytometry, validation set (AID 588459); conditions: multiplex microsphere protease substrate cleavage assay, at 10 µM, hits give high values
[2] = target: Botulinum neurotoxin type A (Clostridium botulinum) (UniProt P0DPI0); test: BoNT/A light chain protease inhibitors, biochemical, multiplex microsphere flow cytometry, validation set (AID 588460); conditions: at 10 µM, hits give high values
Botulinum neurotoxin type A (Clostridium botulinum), sequence (P0DPI0 whole entry, looked up): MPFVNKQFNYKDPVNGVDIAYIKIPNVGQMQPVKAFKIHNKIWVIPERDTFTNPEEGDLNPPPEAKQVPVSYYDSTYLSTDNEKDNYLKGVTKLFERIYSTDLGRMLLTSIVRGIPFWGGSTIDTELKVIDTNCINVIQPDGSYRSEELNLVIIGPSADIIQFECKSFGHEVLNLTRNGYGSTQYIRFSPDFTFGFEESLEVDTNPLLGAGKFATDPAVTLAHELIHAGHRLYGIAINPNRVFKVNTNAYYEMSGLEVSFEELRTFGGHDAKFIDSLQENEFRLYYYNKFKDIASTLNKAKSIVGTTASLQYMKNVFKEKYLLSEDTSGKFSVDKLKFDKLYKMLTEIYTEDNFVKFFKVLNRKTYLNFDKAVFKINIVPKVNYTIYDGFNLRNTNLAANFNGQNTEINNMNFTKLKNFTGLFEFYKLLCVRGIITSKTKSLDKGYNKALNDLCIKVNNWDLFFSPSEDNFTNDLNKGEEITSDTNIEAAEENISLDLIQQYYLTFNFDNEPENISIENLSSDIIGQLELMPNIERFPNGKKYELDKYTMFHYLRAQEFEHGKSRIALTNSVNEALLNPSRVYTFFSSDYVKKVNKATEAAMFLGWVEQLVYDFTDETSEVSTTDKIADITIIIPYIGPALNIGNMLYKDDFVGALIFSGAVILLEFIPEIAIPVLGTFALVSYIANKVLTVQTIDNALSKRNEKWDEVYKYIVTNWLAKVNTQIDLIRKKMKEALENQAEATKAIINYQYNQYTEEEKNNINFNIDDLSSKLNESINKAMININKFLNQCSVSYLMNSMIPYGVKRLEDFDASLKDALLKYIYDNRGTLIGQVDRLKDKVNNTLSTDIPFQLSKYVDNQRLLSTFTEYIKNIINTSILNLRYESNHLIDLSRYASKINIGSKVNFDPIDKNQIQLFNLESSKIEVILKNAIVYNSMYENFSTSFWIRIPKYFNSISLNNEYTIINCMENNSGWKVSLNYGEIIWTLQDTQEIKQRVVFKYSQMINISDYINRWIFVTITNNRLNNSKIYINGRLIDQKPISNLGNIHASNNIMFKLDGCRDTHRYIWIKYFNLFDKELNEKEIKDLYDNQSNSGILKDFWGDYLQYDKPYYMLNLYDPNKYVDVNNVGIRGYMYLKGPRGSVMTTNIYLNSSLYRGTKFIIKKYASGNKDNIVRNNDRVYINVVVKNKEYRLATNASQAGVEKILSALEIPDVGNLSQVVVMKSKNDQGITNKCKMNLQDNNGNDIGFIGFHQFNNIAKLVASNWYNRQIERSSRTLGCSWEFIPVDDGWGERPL

[3] = target: Lethal factor (Bacillus anthracis) (UniProt P15917); test: Lethal factor protease inhibitors, Bacillus anthracis, multiplex microsphere cleavage assay, validation set (AID 588461); conditions: flow cytometry, at 10 µM, hits give high values
Lethal factor (Bacillus anthracis), sequence (P15917 whole entry, looked up): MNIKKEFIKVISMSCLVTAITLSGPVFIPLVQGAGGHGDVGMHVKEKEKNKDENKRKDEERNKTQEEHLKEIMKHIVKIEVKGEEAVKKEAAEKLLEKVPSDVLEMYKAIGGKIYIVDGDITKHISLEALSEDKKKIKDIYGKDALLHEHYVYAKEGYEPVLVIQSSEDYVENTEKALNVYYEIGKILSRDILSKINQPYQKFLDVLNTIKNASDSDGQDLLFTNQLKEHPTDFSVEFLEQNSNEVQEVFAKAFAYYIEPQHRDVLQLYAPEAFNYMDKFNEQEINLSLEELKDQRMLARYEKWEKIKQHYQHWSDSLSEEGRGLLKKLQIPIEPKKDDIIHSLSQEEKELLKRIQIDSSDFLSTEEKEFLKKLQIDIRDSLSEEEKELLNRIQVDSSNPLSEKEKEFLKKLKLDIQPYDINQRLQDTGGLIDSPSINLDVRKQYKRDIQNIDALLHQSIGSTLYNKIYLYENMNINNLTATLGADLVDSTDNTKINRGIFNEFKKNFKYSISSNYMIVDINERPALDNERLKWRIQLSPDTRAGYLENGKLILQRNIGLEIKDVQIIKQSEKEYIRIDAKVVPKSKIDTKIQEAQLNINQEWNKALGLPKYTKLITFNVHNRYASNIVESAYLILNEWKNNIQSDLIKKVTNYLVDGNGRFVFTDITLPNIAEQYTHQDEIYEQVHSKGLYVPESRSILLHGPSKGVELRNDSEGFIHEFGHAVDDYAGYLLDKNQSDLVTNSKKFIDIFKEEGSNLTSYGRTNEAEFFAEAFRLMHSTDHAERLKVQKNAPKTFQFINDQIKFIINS

Measured: inhibition

COc1ccc(C(=O)Nc2cccc3cccnc23)cc1OC
inactive: [1] -2.2% | [2] -2.2% | [3] -4.6%

CC1(C)CC(=O)c2cnc(NC(=O)C3CCCC3)nc2C1
inactive: [1] 1.2% | [2] -1.3% | [3] -3.2%

C#C[C@]1(O)CC[C@H]2[C@@H]3CCc4cc(OC)ccc4[C@H]3CC[C@@]21C
inactive: [1] 0.9% | [2] 0.4% | [3] -5.2%

COc1cccc(CN2CCN(C(=O)c3ccc(-c4ccccc4)cc3)CC2)c1
inactive: [1] 3.8% | [2] -0.4% | [3] -3.1%

Cn1cnc2c1c(=O)n(CC(O)CO)c(=O)n2C (stereo unspecified)
inactive: [1] -0.3% | [2] 0% | [3] -1.4%

O=C(O)/C=C/c1ccc(O)c(O)c1
inactive: [1] -0.3% | [2] -0.4% | [3] -1.7%

CS(=O)(=O)c1cccc(C(=O)Oc2ccccc2)c1
inactive: [1] -2% | [2] 0.1% | [3] 4.6%
